# L3MBTL1 inh: qHTS Assay for the Inhibitors of L3MBTL1; AlphaScreen L3MBTL1–H3K9me1 peptide binding; Potency, µM (series often up to 57.1 µM), inactives show top-dose activity, negative = inhibition, usual class: inhibitors; AID 485360, 2010; Lethal(3)malignant brain tumor-like protein 1 (Homo sapiens), Q9Y468; actives 0.66% (n = 230,000); note: % is set by controls: 0 for no effect and ±100 for the full control effect; nearly all actives have a fitted effect of over 60% in size
#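 Read-out is AlphaScreen signal from streptavidin donor and nickel chelate acceptor beads (10 ug/mL final each) bridging L3MBTL1 (50 nM) and biotinylated K9-monomethylated H3(1-15) peptide (75 nM), after 30 min compound exposure at room temperature.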
# JMJD2A Tudor: qHTS Assay for Inhibitors of JMJD2A-Tudor Domain. Lysine-specific demethylase 4A (Homo sapiens), O75164. AlphaScreen JMJD2A-Tudor / H3K4me3 peptide binding. Potency, µM (doses to about 114 µM), inactives show at the top dose activity change, negative = inhibition, usual class: inhibitors. actives 4.4% (n = 390,000); note: % is set by controls: 0 for no effect and ±100 for the full control effect; nearly all actives have a fitted effect of over 50% in size
# G9a block: qHTS Assay for Inhibitors of Histone Lysine Methyltransferase G9a; Histone-lysine N-methyltransferase EHMT2 (Homo sapiens), Q96KQ7; G9a H3K9 monomethylation, AlphaScreen, 2 h; Potency, µM (highest dose often 102 µM), inactives show at the top dose activity, negative = inhibition, usual class: inhibitors; actives 8.8% (n = 350,000); note: % is set by controls: 0 for no effect and ±100 for the full control effect; nearly all actives have a fitted effect of over 75% in size
#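 Using a bead-based AlphaScreen, monomethylated H3K9 product from 2 h room-temperature reactions (G9a 20 nM, peptide 500 nM, SAM 20 uM) was detected with 0.5 ug/mL rabbit anti-H3K9me1 antibody.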
# HP1b binding inh: HTS for Inhibitors of HP1-beta Chromodomain Interactions with Methylated Histone Tails. Chromobox protein homolog 1 (Homo sapiens), P83916. AlphaScreen HP1-beta / biotin-H3K9me3 peptide binding. Potency, µM (doses to about 114 µM), for the others: at the top dose activity change, negative = inhibition, actives largely listed as inhibitors. actives 0.56% (n = 390,000). AID 540317, 2011; note: nearly all actives have a fitted effect of over 70% in size
#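 HP1-beta protein (50 nM final) preincubated 30 min at room temperature with biotinylated H3(1-18)K9me3 peptide (50 nM) in PBS pH 7.4, 0.01% Tween-20, then compound added for 30 min. AlphaScreen streptavidin donor/nickel chelate acceptor beads (10 ug/mL final), 30 min dark, luminescence read.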
# Sfp PPTase inh: qHTS Assay for Inhibitors of Bacillus subtilis Sfp phosphopantetheinyl transferase (PPTase) | Biochemical Sfp PPTase activity, qHTS | Potency, µM, for inactives: largest response in the series, negative = inhibition, most hits filed as inhibitors | actives 3.5% (n = 310,000) | AID 1490, 2009;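 note: the enzyme is Sfp with the accession as filed and its product quenches rhodamine fluorescence; 0% = enzyme reaction without inhibitor and -100% = no enzyme wells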
#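 Sfp 15 nM + cpd, 15 min RT; start w/ rhodamine-CoA 5 uM, BHQ-2-YbbR 12.5 uM (final); 50 mM Hepes pH 7.6, 10 mM MgCl2, 0.01% NP-40, 0.01% BSA; read 525/598 nm at 0 and 30 min.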
# BAZ2B block: qHTS Assay for Inhibitors of BAZ2B | Bromodomain adjacent to zinc finger domain protein 2B (Homo sapiens), Q9UIF8 | AID 504333, 2011 | AlphaScreen BAZ2B-H3K14Ac peptide displacement | Potency, µM (top dose mostly 114 µM), for inactives: at the highest dose activity change, negative = inhibition, hits mostly inhibitors | actives 4.4% (n = 360,000); note: % is set by controls: 0 for no effect and ±100 for the full control effect; nearly all actives have a fitted effect of over 60% in size
#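 AlphaScreen luminescence quantifies BAZ2B engagement of H3K14Ac peptide; the protein and biotinylated peptide are both at 50 nM final, buffer PBS pH 7.4 with 0.01% Tween-20, all steps at room temperature.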
# * hit, by the source's call; u = inconclusive; x = no result given; ! = a repeat was not active; [ ] = another dose, or the depositor's remark. The list is not random: actives were taken first. Their share in the collection is about 12%. Calls come from the whole dose curve; as a rule, active = well fitted curve in the direction sought with a large enough effect; inconclusive = small, poorly fitted or top-dose-only effect, or another doubt; inactive = no such curve, though single readings can be large; an effect the other way counts as inactive or inconclusive. Potency is the fitted concentration of half-maximal effect.
SMILES,L3MBTL1 inh,JMJD2A Tudor,G9a block,HP1b binding inh,Sfp PPTase inh,BAZ2B block
C#Cc1ccc2c(c1)C(=O)N(C)Cc1c(C(=O)OCCCOC(=O)c3ncn4c3CN(C)C(=O)c3cc(C#C)ccc3-4)ncn1-2,x,x,x,x,3.1%,x
Brc1cc2c(cc1/C=N/Nc1nc(N3CCCC3)nc(N3CCOCC3)n1)OCO2,-2.6%,-27.1%,15.8µM*,7.3%,3.5%,-8.9%
CCOc1cccc2sc(N(CCN(C)C)C(=O)/C=C/c3cccs3)nc12,x,44.7µM*,-15.3%,-10.1%,-16.0%,u
COc1cccc(NC(=O)CSc2nc3c(oc4ccccc43)c(=O)[nH]2)c1,-2.0%,-8.7%,17.8%[59 µM],31.3%,8.4%,7.5%
COc1ccc(-c2c(C)nn3c(N4CCN(c5ccccc5)CC4)cc(C)nc23)cc1OC,x,-31.6%,-28.4%[59 µM],8.1%,x,-33.9%
Fc1ccccc1/C=N/Nc1nn[nH]n1,x,79.4µM*,20µM*,29.3%,u,u
Cn1cnc([N+](=O)[O-])c1Sc1nc2ccccc2[nH]1,-7.0%,-9.4%,-3.1%,14.5%,u,24.5%
COCCn1c(=O)c(-c2ccc(Cl)cc2)nc2cncnc21,x,x,5.0%[12.7 µM],x,3.4%,x
CCC(=O)Oc1oc(-c2ccccc2)nc1C=Nc1ccc(C)cc1,-0.7%,-26.4%,u,16.4%,5.4%,-1.5%
COC(=O)c1sccc1-c1ccc(C(N)=O)o1,-7.5%,x,50.1µM*,x,11.4%,u
COc1cccc(Cn2c(CNC(=O)C(C)C)nc3cccnc32)c1,x,-3.9%,13.0%[59 µM],25.0%[57 µM],x,-0.3%
Cc1cccc(C)c1-n1nnnc1SCC(=O)N1CCNC1=O,3.9%,3.4%,44.7µM*,29.4%,x,3.1%
Cc1cccc(C(=O)NCC(c2ccco2)N2CCc3ccccc32)c1 (stereo unspecified),-12.8%,u,-5.1%[2.33 µM],-13.7%,x,u
OC1(c2ccc(OC(F)F)cc2)CSC(=Nc2cccnc2)N1Cc1ccco1 (stereo unspecified),-1.4%,u,-36.2%,11.7%,1.3%,u
COc1cc(/C=C(\C#N)c2nnc(N3CCOCC3)n2-c2ccccc2)ccc1O,-10.0%,-12.7%,u,20.9%,-0.9%,-2.0%
COc1ccc(-c2noc(-c3ccc(N4CCC(C)CC4)c([N+](=O)[O-])c3)n2)cc1OC,x,-17.2%,-9.4%[59 µM],37.9%,x,u
CCC1CC(/C(C)=N/NC(N)=O)OC1=O (stereo unspecified),x,-6.3%,-10.0%[59 µM],15.8%,20.5%,-13.2%
CC1(C)OC(C)(C)/C(=C/Nc2ccc(O)cc2)C1=O,u,u,8.91µM*,-27.3%,u,u
C#CCOCCOCCOCCNc1nc(N2CCN(C(=O)[C@H](CCCCN)n3cc(CN)nn3)CC2)nc(N2CCN(C(=O)[C@H](CCCCN)n3cc(CN)nn3)CC2)n1,8.6%,79.4µM*,x,28.7%,x,x
CCOC(=O)c1ccc(NS(=O)(=O)c2ccc3c(c2)n(C)c(=O)n3C)cc1,x,-0.7%,37.5%[0.501 µM],15.2%,-3.8%,79.4µM*!

# Compound activity as filed in PubChem BioAssay.
